Experimental data published in the supplement of paper PMC10849652.
The full data set covers some 7,900 targets. This sample favours those with a hit. About 0.6% of all pairs of compound and target were hits.

Tests used:
Assay in all cases: log2 fold change, soluble protein after heating vs DMSO (PISA); higher = thermal stabilisation; K562 cells, 10 uM, 30 min; active = over 0.2 and 3.5 SD of the protein, either way, in both replicates (recomputed)
bafetinib = compound: Cc1ccc(NC(=O)c2ccc(CN3CC[C@H](N(C)C)C3)c(C(F)(F)F)c2)cc1Nc1nccc(-c2cncnc2)n1 [bafetinib]
Outline: (§1)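 K562 cells at 2×10^6 cells/mL were exposed to 10 μM compound for 30 min, then aliquots were heated for 3 min across 48°C-58°C, pooled, and extracted in PBS containing 0.5% NP-40 at 4°C. The supernatant after 21,000xg for 90 min was taken as soluble protein and measured by TMTpro 16plex LC-MS/MS with channel sums equalised. Thermal stability is reported relative to control samples, with values from duplicates. Fold changes are given on a log2 scale.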

[1] = compound: Cc1cccc(CC(=O)N2CCc3c2ccc(-c2cn(C)c4ncnc(N)c24)c3F)n1
Outline: as §1

nilotinib = compound: Cc1cn(-c2cc(NC(=O)c3ccc(C)c(Nc4nccc(-c5cccnc5)n4)c3)cc(C(F)(F)F)c2)cn1 [nilotinib]
Outline: as §1

[2] = compound: Cc1nc(Nc2n[nH]c3c2CN(C(=O)N[C@H](CN(C)C)c2ccccc2)C3(C)C)c2sccc2n1
Outline: as §1

dasatinib = compound: Cc1nc(Nc2ncc(C(=O)Nc3c(C)cccc3Cl)s2)cc(N2CCN(CCO)CC2)n1 [dasatinib]
Outline: as §1

[3] = compound: Cc1ncc(-c2ccnc(Nc3ccc(S(C)(=O)=O)cc3)n2)n1C(C)C
Outline: as §1

[4] = compound: Cn1cc(-c2ccc3c(c2)CCN3C(=O)Cc2cccc(C(F)(F)F)c2)c2c(N)ncnc21
Outline: as §1

[5] = compound: Cn1cc(-c2ccc3nnc(C(F)(F)c4ccc5ncccc5c4)n3n2)cn1
Outline: as §1

tipifarnib = compound: Cn1cncc1[C@@](N)(c1ccc(Cl)cc1)c1ccc2c(c1)c(-c1cccc(Cl)c1)cc(=O)n2C [tipifarnib]
Outline: as §1

mubritinib = compound: FC(F)(F)c1ccc(/C=C/c2nc(COc3ccc(CCCCn4ccnn4)cc3)co2)cc1 [mubritinib]
Outline: as §1

[6] = compound: NC(=O)Nc1cc(-c2cccc(F)c2)sc1C(=O)N[C@H]1CCCNC1
Outline: as §1

[7] = compound: NC(=O)c1cnc(N[C@@H]2CCCC[C@@H]2N)nc1Nc1cccc(-n2nccn2)c1
Outline: as §1

[8] = compound: NC1(c2ccc(-c3nc4ccn5c(=O)[nH]nc5c4cc3-c3ccccc3)cc2)CCC1
Outline: as §1

[9] = compound: NCC(=O)Nc1ccc(-n2nc(C(F)(F)F)cc2-c2ccc3c(ccc4ccccc43)c2)cc1
Outline: as §1

entinostat = compound: Nc1ccccc1NC(=O)c1ccc(CNC(=O)OCc2cccnc2)cc1 [entinostat]
Outline: as §1

vorinostat = compound: O=C(CCCCCCC(=O)Nc1ccccc1)NO [vorinostat]
Outline: as §1

citarinostat = compound: O=C(CCCCCCNC(=O)c1cnc(N(c2ccccc2)c2ccccc2Cl)nc1)NO [citarinostat]
Outline: as §1

silmitasertib = compound: O=C(O)c1ccc2c(c1)nc(Nc1cccc(Cl)c1)c1ccncc12 [silmitasertib]
Outline: as §1

[10] = compound: O=C1NC(=O)C(c2cnc3ccccn23)=C1c1cn2c3c(cc(F)cc13)CN(C(=O)N1CCCCC1)CC2
Outline: as §1

[11] = compound: c1cc(OCCN2CCCCC2)cc(-c2n[nH]c3ccc(-c4nnc[nH]4)cc23)c1
Outline: as §1

Measured: log2 fold change

GNPAT (UniProt O15228)
inactive: bafetinib -0.129 | [1] 0.045 | nilotinib -0.011 | [2] -0.008 | dasatinib 0.014 | [3] -0.028 | [4] 0.059 | [5] 0.005 | tipifarnib 0.031 | mubritinib 0.005 | [6] 0.02 | [7] -0.008 | [8] -0.066 | [9] 0 | entinostat 0.021 | vorinostat -0.008 | citarinostat 0.041 | silmitasertib -0.041 | [10] -0.061 | [11] -0.02

GTF2E2 (UniProt P29084)
Chain of UniProt P29084 (P29084 whole entry, looked up): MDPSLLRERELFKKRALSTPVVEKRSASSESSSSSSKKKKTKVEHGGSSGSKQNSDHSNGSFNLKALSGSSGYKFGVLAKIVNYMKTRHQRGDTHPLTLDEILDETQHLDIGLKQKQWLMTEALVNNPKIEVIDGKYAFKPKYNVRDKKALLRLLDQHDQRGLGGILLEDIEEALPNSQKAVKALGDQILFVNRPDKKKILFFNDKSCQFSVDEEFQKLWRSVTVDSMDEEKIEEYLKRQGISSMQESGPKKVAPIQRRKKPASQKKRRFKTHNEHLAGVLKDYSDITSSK
inactive: bafetinib 0.031 | [1] 0.03 | nilotinib -0.082 | [2] -0.108 | dasatinib -0.241 | [3] 0.005 | [4] -0.016 | [5] 0.044 | tipifarnib 0.051 | mubritinib -0.02 | [6] -0.097 | [7] -0.052 | [8] -0.048 | [9] -0.048 | entinostat 0.025 | vorinostat 0.093 | citarinostat 0.093 | silmitasertib 0.085 | [10] 0.054 | [11] -0.067

HIP1R (UniProt O75146)
inactive: bafetinib -0.021 | [1] 0.043 | nilotinib -0.11 | [2] 0.016 | dasatinib -0.144 | [3] -0.019 | [4] 0.022 | [5] -0.013 | tipifarnib -0.075 | mubritinib 0.036 | [6] -0.032 | [7] -0.001 | [8] -0.138 | [9] 0.014 | entinostat 0.027 | vorinostat 0.069 | citarinostat 0.022 | silmitasertib 0 | [10] -0.024 | [11] -0.005

GATA1 (UniProt P15976)
Chain of UniProt P15976 (P15976 whole entry, looked up): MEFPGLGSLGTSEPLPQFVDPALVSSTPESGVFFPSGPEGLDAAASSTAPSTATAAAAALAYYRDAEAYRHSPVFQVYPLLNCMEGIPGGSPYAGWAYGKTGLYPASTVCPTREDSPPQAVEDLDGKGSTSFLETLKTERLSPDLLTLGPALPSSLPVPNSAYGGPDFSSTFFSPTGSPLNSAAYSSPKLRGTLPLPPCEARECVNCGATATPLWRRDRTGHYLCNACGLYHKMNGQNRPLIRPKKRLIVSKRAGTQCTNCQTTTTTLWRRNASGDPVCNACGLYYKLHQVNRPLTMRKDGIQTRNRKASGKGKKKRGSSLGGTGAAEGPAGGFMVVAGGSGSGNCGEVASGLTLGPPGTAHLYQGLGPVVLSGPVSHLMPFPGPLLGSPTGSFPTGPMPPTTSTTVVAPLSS
inactive: bafetinib -0.09 | [1] 0.007 | nilotinib 0.028 | [2] 0.033 | dasatinib 0.157 | [3] -0.008 | [4] -0.084 | [5] -0.017 | tipifarnib -0.015 | mubritinib -0.033 | [6] 0.009 | [7] 0.012 | [8] -0.018 | [9] 0.059 | entinostat -0.084 | vorinostat -0.164 | citarinostat -0.166 | silmitasertib 0.065 | [10] -0.039 | [11] -0.096

HIST2H2BF isoform 2 (UniProt Q5QNW6)
inactive: bafetinib 0.211 | [1] -0.189 | nilotinib -0.044 | [2] -0.006 | dasatinib 0.147 | [3] 0.012 | [4] -0.358 | [5] -0.098 | tipifarnib -0.018 | mubritinib -0.173 | [6] 0.048 | [7] 0.225 | [8] 0.48 | [9] -0.029 | entinostat 0.159 | vorinostat 0.123 | citarinostat -0.001 | silmitasertib -0.064 | [10] 0.101 | [11] 0.016

GALK1 isoform 2 (UniProt P51570)
Chain of UniProt P51570 (P51570 whole entry, looked up): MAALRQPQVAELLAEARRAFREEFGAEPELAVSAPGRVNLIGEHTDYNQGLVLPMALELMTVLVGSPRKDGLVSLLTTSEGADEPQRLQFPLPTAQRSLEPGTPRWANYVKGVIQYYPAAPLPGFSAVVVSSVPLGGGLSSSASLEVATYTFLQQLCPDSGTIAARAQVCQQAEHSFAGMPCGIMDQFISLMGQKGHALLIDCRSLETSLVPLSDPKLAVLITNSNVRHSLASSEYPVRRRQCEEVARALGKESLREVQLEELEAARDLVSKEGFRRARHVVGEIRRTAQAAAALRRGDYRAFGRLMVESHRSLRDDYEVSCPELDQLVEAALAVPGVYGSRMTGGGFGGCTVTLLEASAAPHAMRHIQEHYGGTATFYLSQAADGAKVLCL
active: [6] 0.357
inactive: bafetinib 0.061 | [1] 0.062 | nilotinib -0.018 | [2] -0.001 | dasatinib -0.043 | [3] -0.015 | [4] 0.055 | [5] -0.084 | tipifarnib -0.136 | mubritinib 0.01 | [7] 0.066 | [8] -0.087 | [9] 0.141 | entinostat 0.171 | vorinostat 0.094 | citarinostat 0.111 | silmitasertib -0.063 | [10] 0.049 | [11] 0.11

HNRNPC isoform 2 (UniProt P07910)
inactive: bafetinib 0.159 | [1] -0.228 | nilotinib 0.054 | [2] -0.099 | dasatinib 0.425 | [3] -0.286 | [4] -0.431 | [5] -0.173 | tipifarnib 0.596 | mubritinib -0.268 | [6] -0.032 | [7] -0.049 | [8] 0.568 | [9] -0.037 | entinostat 0.148 | vorinostat -0.041 | citarinostat -0.062 | silmitasertib 0.199 | [10] 0.104 | [11] -0.252

HEATR5B (UniProt Q9P2D3)
Chain of UniProt Q9P2D3 (Q9P2D3 whole entry, looked up): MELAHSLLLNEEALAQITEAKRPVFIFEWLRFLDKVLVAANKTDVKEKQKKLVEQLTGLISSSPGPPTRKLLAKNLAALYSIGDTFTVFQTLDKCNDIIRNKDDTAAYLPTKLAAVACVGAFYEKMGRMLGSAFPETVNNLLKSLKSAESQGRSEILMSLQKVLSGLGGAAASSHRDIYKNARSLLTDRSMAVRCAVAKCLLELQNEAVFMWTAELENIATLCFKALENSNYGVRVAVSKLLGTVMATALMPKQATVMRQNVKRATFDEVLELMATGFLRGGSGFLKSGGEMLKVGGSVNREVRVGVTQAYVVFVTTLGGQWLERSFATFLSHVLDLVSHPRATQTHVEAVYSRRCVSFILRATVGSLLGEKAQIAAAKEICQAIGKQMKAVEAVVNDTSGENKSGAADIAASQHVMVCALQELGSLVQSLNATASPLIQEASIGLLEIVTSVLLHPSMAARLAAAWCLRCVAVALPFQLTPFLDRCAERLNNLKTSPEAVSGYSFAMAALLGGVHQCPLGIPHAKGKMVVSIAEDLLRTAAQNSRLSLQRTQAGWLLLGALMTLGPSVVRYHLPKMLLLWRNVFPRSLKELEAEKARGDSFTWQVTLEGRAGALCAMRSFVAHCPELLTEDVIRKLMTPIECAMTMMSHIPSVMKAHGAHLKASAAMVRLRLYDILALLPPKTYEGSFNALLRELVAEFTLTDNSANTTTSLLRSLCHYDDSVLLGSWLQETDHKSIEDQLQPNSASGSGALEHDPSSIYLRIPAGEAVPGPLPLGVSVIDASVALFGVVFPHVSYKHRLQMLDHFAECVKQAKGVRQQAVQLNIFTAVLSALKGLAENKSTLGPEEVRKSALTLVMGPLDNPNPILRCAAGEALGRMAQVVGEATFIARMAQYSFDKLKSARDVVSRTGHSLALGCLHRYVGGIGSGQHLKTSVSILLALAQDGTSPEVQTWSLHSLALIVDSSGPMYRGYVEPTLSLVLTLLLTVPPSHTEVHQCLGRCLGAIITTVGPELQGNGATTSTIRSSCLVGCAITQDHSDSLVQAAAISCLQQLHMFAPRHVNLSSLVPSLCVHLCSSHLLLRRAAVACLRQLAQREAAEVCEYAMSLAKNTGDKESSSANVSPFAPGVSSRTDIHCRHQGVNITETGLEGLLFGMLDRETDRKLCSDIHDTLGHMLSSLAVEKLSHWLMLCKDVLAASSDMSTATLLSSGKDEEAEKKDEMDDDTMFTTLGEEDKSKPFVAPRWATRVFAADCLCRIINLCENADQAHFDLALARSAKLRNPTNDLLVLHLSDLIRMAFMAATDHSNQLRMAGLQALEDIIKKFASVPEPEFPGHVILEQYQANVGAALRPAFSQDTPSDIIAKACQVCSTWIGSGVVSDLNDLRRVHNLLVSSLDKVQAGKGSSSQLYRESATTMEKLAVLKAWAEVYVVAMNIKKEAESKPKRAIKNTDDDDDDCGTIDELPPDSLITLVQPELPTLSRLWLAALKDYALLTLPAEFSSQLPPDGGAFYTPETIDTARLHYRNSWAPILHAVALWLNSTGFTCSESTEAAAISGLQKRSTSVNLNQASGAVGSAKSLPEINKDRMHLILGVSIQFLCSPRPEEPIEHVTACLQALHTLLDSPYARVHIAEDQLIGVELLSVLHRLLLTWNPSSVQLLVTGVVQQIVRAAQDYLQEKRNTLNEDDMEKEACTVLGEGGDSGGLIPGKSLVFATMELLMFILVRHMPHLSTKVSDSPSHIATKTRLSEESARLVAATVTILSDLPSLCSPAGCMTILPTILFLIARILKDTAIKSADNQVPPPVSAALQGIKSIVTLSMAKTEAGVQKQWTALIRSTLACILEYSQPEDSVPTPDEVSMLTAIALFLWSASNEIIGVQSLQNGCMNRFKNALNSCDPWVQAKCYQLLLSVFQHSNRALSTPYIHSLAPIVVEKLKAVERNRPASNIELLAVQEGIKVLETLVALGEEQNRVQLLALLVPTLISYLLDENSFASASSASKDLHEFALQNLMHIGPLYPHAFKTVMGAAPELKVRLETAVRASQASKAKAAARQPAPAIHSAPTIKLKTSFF
inactive: bafetinib -0.007 | [1] 0.014 | nilotinib -0.049 | [2] -0.066 | dasatinib -0.119 | [3] 0.072 | [4] -0.029 | [5] -0.012 | tipifarnib -0.052 | mubritinib 0.034 | [6] 0.01 | [7] 0.012 | [8] -0.152 | [9] -0.028 | entinostat -0.03 | vorinostat -0.008 | citarinostat 0 | silmitasertib -0.053 | [10] 0.083 | [11] 0.056

GSR (UniProt P00390)
Chain of UniProt P00390 (P00390 whole entry, looked up): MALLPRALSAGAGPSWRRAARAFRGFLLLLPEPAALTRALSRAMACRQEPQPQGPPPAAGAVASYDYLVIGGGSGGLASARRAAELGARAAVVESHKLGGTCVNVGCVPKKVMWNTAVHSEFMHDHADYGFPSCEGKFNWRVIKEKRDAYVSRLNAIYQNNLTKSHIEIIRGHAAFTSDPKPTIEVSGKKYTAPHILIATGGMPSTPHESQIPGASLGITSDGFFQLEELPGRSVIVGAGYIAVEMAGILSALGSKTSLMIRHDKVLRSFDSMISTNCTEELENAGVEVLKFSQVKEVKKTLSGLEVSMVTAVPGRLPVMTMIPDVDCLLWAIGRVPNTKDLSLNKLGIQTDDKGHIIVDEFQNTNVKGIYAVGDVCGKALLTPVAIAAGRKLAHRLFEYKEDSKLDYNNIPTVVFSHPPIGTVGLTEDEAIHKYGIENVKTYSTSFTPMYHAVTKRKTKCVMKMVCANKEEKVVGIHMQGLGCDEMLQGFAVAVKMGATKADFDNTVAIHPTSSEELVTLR
inactive: bafetinib -0.031 | [1] 0 | nilotinib -0.025 | [2] 0.02 | dasatinib 0.02 | [3] 0 | [4] 0.002 | [5] 0.022 | tipifarnib -0.058 | mubritinib 0.024 | [6] 0.008 | [7] -0.046 | [8] 0 | [9] -0.03 | entinostat -0.011 | vorinostat 0.019 | citarinostat 0.028 | silmitasertib -0.027 | [10] -0.023 | [11] 0.018

HNRNPF (UniProt P52597)
Chain of UniProt P52597 (P52597 whole entry, looked up): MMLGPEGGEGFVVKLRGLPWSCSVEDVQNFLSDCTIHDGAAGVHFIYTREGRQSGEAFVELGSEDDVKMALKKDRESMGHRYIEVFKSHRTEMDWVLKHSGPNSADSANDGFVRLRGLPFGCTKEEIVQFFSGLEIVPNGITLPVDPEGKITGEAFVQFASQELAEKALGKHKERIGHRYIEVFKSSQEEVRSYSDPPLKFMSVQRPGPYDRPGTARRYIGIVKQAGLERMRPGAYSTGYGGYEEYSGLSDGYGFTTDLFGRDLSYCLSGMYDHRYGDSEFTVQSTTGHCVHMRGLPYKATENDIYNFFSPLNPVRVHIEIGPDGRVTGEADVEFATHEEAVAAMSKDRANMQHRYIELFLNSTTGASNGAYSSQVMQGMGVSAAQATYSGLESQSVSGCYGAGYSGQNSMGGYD
inactive: bafetinib -0.013 | [1] 0.056 | nilotinib -0.106 | [2] -0.178 | dasatinib -0.15 | [3] -0.066 | [4] 0.024 | [5] -0.057 | tipifarnib -0.051 | mubritinib -0.022 | [6] -0.015 | [7] 0.014 | [8] -0.11 | [9] -0.027 | entinostat 0.137 | vorinostat 0.154 | citarinostat 0.07 | silmitasertib 0.074 | [10] -0.104 | [11] -0.048

HOOK3 (UniProt Q86VS8)
Chain of UniProt Q86VS8 (Q86VS8 whole entry, looked up): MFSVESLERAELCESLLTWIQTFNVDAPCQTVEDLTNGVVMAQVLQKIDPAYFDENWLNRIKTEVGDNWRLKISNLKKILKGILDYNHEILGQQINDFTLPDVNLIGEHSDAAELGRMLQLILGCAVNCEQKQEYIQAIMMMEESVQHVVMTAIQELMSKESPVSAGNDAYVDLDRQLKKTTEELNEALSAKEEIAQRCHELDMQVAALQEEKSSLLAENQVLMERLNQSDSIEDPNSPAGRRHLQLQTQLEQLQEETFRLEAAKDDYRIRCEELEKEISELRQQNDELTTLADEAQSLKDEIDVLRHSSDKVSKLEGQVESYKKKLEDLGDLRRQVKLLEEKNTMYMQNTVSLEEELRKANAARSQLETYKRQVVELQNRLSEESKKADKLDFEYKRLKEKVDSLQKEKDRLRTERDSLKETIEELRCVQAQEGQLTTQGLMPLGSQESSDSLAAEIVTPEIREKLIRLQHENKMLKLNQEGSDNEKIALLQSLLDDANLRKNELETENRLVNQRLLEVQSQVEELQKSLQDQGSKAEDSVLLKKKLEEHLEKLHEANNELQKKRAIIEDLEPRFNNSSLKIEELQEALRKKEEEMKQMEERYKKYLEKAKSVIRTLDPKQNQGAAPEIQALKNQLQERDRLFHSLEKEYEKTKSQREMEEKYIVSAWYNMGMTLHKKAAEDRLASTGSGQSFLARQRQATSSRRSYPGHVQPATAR
inactive: bafetinib -0.047 | [1] 0.029 | nilotinib -0.088 | [2] -0.078 | dasatinib -0.07 | [3] 0.009 | [4] 0.002 | [5] -0.027 | tipifarnib -0.001 | mubritinib -0.024 | [6] 0.05 | [7] -0.077 | [8] -0.079 | [9] -0.081 | entinostat 0.063 | vorinostat 0.056 | citarinostat -0.022 | silmitasertib 0.101 | [10] -0.049 | [11] -0.05

FDFT1 (UniProt P37268)
inactive: bafetinib 0.01 | [1] 0.016 | nilotinib 0.12 | [2] 0.071 | dasatinib 0.023 | [3] -0.019 | [4] 0.111 | [5] -0.047 | tipifarnib 0.089 | mubritinib 0.022 | [6] 0.044 | [7] 0.064 | [8] -0.042 | [9] 0.035 | entinostat -0.008 | vorinostat -0.018 | citarinostat 0.086 | silmitasertib -0.031 | [10] 0.004 | [11] 0.093

FARS2 (UniProt O95363)
inactive: bafetinib -0.058 | [1] 0.064 | nilotinib -0.126 | [2] 0.079 | dasatinib -0.058 | [3] -0.097 | [4] 0.039 | [5] 0.039 | tipifarnib 0.018 | mubritinib -0.168 | [6] -0.006 | [7] 0.003 | [8] -0.222 | [9] 0.012 | entinostat 0.028 | vorinostat 0.073 | citarinostat 0.022 | silmitasertib -0.027 | [10] -0.11 | [11] 0.005

GCC2 (UniProt Q8IWJ2)
inactive: bafetinib 0.033 | [1] -0.045 | nilotinib -0.14 | [2] -0.071 | dasatinib -0.011 | [3] 0.119 | [4] -0.032 | [5] 0.02 | tipifarnib 0.051 | mubritinib -0.088 | [6] -0.009 | [7] -0.005 | [8] 0.081 | [9] 0.009 | entinostat 0.03 | vorinostat -0.002 | citarinostat -0.066 | silmitasertib 0.212 | [10] 0.225 | [11] 0.009

GPX4 (UniProt P36969)
Chain of UniProt P36969 (P36969 whole entry, looked up): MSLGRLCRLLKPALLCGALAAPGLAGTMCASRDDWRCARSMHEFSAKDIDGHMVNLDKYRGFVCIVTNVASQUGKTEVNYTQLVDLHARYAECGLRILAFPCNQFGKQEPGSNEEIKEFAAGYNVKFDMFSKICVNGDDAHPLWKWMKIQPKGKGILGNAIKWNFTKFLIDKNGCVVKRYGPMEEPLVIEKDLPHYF
inactive: bafetinib 0.003 | [1] 0.023 | nilotinib 0.036 | [2] -0.031 | dasatinib 0.015 | [3] 0.019 | [4] 0.05 | [5] 0.003 | tipifarnib -0.046 | mubritinib 0.033 | [6] -0.006 | [7] 0.079 | [8] -0.052 | [9] 0.032 | entinostat -0.107 | vorinostat -0.082 | silmitasertib 0.004 | [10] -0.006 | [11] -0.049
active: citarinostat -0.391
